# Experimental data as given in ChEMBL document CHEMBL2218924, “A broad activity screen in support of a chemogenomic map for kinase signalling research and drug discovery” (Biochem J, 2013).
# Columns and labels:
# [1] = molecular target: Insulin receptor (Homo sapiens) (UniProt P06213); settings: at 10 µM
# [2] = molecular target: Insulin receptor (Homo sapiens) (UniProt P06213); settings: at 1 µM
# [3] = molecular target: Insulin receptor (Homo sapiens) (UniProt P06213); settings: at 10 µM; remark: listed apart in the source
# [4] = molecular target: Interleukin-1 receptor-associated kinase 1 (Homo sapiens) (UniProt P51617); settings: at 1 µM
# Sequence of Interleukin-1 receptor-associated kinase 1 (Homo sapiens) (P51617 whole entry, looked up): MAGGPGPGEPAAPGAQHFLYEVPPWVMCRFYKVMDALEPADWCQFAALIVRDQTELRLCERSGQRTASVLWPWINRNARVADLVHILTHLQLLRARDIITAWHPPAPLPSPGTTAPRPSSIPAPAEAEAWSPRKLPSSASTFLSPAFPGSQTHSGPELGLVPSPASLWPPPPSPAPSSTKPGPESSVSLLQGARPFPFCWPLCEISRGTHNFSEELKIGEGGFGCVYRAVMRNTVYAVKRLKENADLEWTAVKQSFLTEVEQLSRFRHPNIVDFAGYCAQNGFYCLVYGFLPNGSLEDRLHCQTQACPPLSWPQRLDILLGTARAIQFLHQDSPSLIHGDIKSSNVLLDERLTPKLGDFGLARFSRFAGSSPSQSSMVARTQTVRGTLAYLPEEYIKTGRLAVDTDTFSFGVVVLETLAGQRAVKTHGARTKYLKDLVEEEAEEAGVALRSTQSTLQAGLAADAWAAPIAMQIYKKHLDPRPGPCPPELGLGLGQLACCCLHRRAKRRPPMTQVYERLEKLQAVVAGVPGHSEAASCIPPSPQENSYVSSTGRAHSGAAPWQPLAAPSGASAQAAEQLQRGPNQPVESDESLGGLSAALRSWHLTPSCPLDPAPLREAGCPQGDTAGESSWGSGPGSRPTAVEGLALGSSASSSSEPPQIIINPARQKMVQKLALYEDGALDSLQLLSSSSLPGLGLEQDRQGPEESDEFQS
# [5] = molecular target: Interleukin-1 receptor-associated kinase 1 (Homo sapiens) (UniProt P51617); settings: at 10 µM
# [6] = molecular target: T1, Interleukin-1 receptor-associated kinase 4 (Homo sapiens) (UniProt Q9NWZ3); settings: at 1 µM
# T1 sequence (whole entry): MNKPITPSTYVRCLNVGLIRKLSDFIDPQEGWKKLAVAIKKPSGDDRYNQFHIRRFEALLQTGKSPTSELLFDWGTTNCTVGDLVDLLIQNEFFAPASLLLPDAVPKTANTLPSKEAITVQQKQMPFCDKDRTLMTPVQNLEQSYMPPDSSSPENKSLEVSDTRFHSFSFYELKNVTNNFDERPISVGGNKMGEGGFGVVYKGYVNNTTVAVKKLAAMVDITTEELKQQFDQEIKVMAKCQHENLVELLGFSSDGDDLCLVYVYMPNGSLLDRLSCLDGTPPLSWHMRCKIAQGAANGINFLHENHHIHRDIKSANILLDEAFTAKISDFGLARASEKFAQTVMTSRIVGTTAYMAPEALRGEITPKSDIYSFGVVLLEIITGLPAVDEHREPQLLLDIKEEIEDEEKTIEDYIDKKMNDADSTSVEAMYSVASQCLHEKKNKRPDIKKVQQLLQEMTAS
# [7] = molecular target: T1, Interleukin-1 receptor-associated kinase 4 (Homo sapiens); settings: at 10 µM
# [8] = molecular target: Insulin receptor-related protein (Homo sapiens) (UniProt P14616); settings: at 1 µM
# Sequence of Insulin receptor-related protein (Homo sapiens) (P14616 27-742 limits assumed): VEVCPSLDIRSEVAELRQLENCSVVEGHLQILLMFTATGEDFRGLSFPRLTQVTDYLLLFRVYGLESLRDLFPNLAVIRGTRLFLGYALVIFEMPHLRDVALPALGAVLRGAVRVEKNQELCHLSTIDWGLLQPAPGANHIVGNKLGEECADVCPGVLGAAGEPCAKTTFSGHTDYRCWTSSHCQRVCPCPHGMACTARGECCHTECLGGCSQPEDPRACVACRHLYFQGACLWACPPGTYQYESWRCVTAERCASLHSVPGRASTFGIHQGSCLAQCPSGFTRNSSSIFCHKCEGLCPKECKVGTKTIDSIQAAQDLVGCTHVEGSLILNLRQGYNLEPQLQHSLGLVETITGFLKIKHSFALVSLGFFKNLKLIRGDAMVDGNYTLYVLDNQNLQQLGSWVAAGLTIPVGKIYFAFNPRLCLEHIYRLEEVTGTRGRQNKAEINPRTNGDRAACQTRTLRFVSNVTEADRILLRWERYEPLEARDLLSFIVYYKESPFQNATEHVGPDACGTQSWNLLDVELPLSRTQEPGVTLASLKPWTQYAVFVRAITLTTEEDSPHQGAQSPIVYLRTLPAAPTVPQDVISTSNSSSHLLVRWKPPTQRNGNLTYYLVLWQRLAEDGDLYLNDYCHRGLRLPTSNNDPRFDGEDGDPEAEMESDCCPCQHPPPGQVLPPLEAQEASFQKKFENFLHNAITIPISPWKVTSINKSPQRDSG
# Sequence of Insulin receptor-related protein (Homo sapiens) (P14616 747-1297 limits assumed): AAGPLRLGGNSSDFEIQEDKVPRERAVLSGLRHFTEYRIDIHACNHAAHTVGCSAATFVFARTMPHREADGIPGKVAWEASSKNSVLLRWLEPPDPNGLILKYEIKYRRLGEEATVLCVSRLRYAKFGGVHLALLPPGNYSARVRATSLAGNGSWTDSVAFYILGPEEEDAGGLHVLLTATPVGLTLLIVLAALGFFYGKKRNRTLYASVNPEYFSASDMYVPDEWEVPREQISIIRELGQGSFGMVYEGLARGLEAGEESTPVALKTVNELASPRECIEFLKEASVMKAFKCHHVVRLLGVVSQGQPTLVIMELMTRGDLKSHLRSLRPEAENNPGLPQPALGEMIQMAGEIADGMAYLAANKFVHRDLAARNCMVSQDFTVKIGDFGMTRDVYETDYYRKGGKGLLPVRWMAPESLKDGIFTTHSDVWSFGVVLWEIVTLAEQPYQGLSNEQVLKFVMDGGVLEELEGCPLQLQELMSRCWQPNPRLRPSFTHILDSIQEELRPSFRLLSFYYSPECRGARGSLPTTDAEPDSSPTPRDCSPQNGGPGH
# [9] = molecular target: Insulin receptor-related protein (Homo sapiens) (UniProt P14616); settings: at 10 µM
# [10] = molecular target: T2, Tyrosine-protein kinase ITK/TSK (Homo sapiens) (UniProt Q08881); settings: at 1 µM
# T2 sequence (whole entry): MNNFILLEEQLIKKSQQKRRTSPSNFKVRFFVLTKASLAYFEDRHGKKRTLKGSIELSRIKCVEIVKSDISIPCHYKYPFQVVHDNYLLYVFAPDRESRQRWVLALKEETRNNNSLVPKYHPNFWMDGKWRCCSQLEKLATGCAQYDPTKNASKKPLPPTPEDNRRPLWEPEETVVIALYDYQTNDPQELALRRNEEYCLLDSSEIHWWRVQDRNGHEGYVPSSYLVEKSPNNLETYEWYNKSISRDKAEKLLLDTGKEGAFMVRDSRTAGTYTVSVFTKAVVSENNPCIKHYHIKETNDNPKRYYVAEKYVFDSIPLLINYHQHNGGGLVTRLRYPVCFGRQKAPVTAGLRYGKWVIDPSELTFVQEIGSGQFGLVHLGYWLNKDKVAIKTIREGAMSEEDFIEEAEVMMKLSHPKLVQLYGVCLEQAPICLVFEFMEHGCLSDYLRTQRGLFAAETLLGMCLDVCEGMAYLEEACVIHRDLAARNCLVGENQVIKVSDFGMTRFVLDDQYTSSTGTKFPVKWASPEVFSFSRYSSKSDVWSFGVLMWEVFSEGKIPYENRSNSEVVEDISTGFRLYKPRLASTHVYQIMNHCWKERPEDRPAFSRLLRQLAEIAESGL
# Sequence of Insulin receptor (Homo sapiens) (P06213 28-758 limits assumed): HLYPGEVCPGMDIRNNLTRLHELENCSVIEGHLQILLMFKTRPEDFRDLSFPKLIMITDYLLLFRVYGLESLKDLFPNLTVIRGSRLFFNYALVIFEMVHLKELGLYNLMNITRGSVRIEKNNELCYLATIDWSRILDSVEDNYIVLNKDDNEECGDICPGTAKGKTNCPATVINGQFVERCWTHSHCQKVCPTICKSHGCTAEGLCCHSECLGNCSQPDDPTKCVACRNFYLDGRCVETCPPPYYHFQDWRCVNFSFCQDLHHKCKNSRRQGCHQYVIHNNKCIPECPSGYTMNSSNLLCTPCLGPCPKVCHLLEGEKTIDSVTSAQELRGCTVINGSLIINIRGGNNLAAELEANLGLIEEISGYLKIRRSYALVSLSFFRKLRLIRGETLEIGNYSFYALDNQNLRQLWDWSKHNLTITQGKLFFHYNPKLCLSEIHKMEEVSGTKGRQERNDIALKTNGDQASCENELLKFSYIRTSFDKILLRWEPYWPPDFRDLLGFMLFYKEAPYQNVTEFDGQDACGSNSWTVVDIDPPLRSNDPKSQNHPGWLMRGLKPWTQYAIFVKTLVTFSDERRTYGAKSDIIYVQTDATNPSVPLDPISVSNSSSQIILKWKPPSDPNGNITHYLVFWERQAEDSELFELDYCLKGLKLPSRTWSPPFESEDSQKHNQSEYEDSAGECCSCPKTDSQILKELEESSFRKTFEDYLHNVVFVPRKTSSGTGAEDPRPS
# Sequence of Insulin receptor (Homo sapiens) (P06213 763-1382 limits assumed): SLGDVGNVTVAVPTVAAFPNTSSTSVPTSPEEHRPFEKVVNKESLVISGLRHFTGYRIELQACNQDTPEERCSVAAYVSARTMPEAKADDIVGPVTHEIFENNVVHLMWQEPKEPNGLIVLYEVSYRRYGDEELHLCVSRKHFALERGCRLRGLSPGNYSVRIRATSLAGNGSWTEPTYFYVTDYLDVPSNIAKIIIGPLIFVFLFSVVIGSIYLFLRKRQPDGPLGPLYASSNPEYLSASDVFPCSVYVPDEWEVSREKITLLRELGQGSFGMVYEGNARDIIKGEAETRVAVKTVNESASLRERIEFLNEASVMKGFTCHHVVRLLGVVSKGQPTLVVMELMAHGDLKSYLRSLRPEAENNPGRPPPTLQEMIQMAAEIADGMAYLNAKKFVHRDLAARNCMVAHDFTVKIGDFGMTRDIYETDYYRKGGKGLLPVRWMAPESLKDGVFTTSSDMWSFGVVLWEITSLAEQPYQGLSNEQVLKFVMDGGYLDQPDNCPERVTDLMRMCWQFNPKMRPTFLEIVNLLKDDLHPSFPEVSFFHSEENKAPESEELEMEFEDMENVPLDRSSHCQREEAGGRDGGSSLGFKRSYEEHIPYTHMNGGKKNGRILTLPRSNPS
compound,measurement,setting,value
Cc1ccc(NC2=CC(=O)c3sc(C)nc3C2=O)cc1,residual activity,[1],90%
same,residual activity,[2],102%
same,residual activity,[3],96%
same,residual activity,[4],105%
same,residual activity,[5],110%
same,residual activity,[6],85%
same,residual activity,[7],86%
same,residual activity,[8],118%
same,residual activity,[9],108%
same,residual activity,[10],105%
Cn1nc2c3c(cccc31)C(=O)c1ccccc1-2,residual activity,[1],74%
same,residual activity,[2],81%
same,residual activity,[3],63%
same,residual activity,[4],90%
same,residual activity,[5],87%
same,residual activity,[6],76%
same,residual activity,[7],47%
same,residual activity,[8],103%
same,residual activity,[9],89%
same,residual activity,[10],100%
Cc1ccc(S(=O)(=O)/C=C/C#N)cc1,residual activity,[1],91%
same,residual activity,[2],99%
same,residual activity,[3],95%
same,residual activity,[4],102%
same,residual activity,[5],109%
same,residual activity,[6],97%
same,residual activity,[7],92%
same,residual activity,[8],119%
same,residual activity,[9],106%
same,residual activity,[10],103%
CN(C)c1ccc(/C=C2\C(=O)Nc3ccccc32)cc1,residual activity,[1],65%
same,residual activity,[2],93%
same,residual activity,[3],71%
same,residual activity,[4],118%
same,residual activity,[5],91%
same,residual activity,[6],92%
same,residual activity,[7],46%
same,residual activity,[8],111%
same,residual activity,[9],23%
same,residual activity,[10],98%
CCN(CC)CCCCN1c2ccccc2Oc2ccc(Cl)cc21,residual activity,[1],112%
same,residual activity,[2],102%
same,residual activity,[3],104%
same,residual activity,[4],111%
same,residual activity,[5],105%
same,residual activity,[6],118%
same,residual activity,[7],107%
same,residual activity,[8],121%
same,residual activity,[9],102%
same,residual activity,[10],108%
C[C@@H](N)[C@H]1CC[C@H](C(=O)Nc2ccncc2)CC1,residual activity,[1],109%
same,residual activity,[2],104%
same,residual activity,[3],97%
same,residual activity,[4],100%
same,residual activity,[5],98%
same,residual activity,[6],101%
same,residual activity,[7],95%
same,residual activity,[8],103%
same,residual activity,[9],101%
same,residual activity,[10],106%
CN(C)CCCn1cc(C2=C(c3c[nH]c4ccccc34)C(=O)NC2=O)c2ccccc21,residual activity,[1],100%
same,residual activity,[2],100%
same,residual activity,[3],72%
same,residual activity,[4],111%
same,residual activity,[5],89%
same,residual activity,[6],121%
same,residual activity,[7],53%
same,residual activity,[8],137%
same,residual activity,[9],75%
Oc1n[nH]c2nnc(-c3c(-c4ccccc4)nn4ccccc34)cc12,residual activity,[1],12%
same,residual activity,[2],89%
same,residual activity,[3],75%
same,residual activity,[4],99%
same,residual activity,[5],103%
same,residual activity,[6],75%
same,residual activity,[7],89%
same,residual activity,[8],25%
same,residual activity,[9],2%
same,residual activity,[10],99%
COc1ccc(CNc2nc(N(CCO)CCO)nc3c2ncn3C(C)C)cc1,residual activity,[1],85%
same,residual activity,[2],90%
same,residual activity,[3],77%
same,residual activity,[4],91%
same,residual activity,[5],107%
same,residual activity,[6],71%
same,residual activity,[7],71%
same,residual activity,[8],92%
same,residual activity,[9],87%
same,residual activity,[10],94%
O=C1Nc2ccccc2/C1=C1/Nc2ccccc2/C1=N\OCCC(O)CO (centres undefined),residual activity,[1],4%
same,residual activity,[2],10%
same,residual activity,[3],4%
same,residual activity,[4],31%
same,residual activity,[5],23%
same,residual activity,[6],16%
same,residual activity,[7],0%
same,residual activity,[8],2%
same,residual activity,[9],2%
same,residual activity,[10],24%
Cc1nc2cc3nc(-c4cccs4)cnc3cc2n1C,residual activity,[1],101%
same,residual activity,[2],106%
same,residual activity,[3],95%
same,residual activity,[4],110%
same,residual activity,[5],90%
same,residual activity,[6],111%
same,residual activity,[7],70%
same,residual activity,[8],130%
same,residual activity,[9],100%
same,residual activity,[10],108%
Nc1cccc(-c2cc3c(Oc4cccc(O)c4)ncnc3[nH]2)c1,residual activity,[1],46%
same,residual activity,[2],103%
same,residual activity,[3],78%
same,residual activity,[4],69%
same,residual activity,[5],20%
same,residual activity,[6],79%
same,residual activity,[7],69%
same,residual activity,[8],98%
same,residual activity,[9],58%
same,residual activity,[10],68%
COc1cc2ncnc(Nc3ccc(O)c(Br)c3)c2cc1OC,residual activity,[1],76%
same,residual activity,[2],95%
same,residual activity,[3],91%
same,residual activity,[4],40%
same,residual activity,[5],10%
same,residual activity,[6],44%
same,residual activity,[7],17%
same,residual activity,[8],102%
same,residual activity,[9],75%
same,residual activity,[10],89%
CC(C)n1cnc2/c(=N/c3cccc(Cl)c3)nc(NCCO)[nH]c21,residual activity,[1],36%
same,residual activity,[2],68%
same,residual activity,[3],17%
same,residual activity,[4],76%
same,residual activity,[5],34%
same,residual activity,[6],44%
same,residual activity,[7],14%
same,residual activity,[8],96%
same,residual activity,[9],35%
same,residual activity,[10],76%
Cc1nc(-c2ccccc2)c(-c2ccncc2)o1,residual activity,[1],106%
same,residual activity,[2],109%
same,residual activity,[3],93%
same,residual activity,[4],110%
same,residual activity,[5],107%
same,residual activity,[6],104%
same,residual activity,[7],88%
same,residual activity,[8],118%
same,residual activity,[9],123%
same,residual activity,[10],113%
O=C(O)c1ccc2c3c1cccc3c(=O)n1c3ccccc3nc21,residual activity,[1],110%
same,residual activity,[2],104%
same,residual activity,[3],85%
same,residual activity,[4],35%
same,residual activity,[5],3%
same,residual activity,[6],105%
same,residual activity,[7],89%
same,residual activity,[8],125%
same,residual activity,[9],98%
same,residual activity,[10],107%
Cc1cncc2cccc(S(=O)(=O)N3CCCN(C(=O)CN)C[C@H]3C)c12,residual activity,[1],70%
same,residual activity,[2],97%
same,residual activity,[3],76%
same,residual activity,[4],82%
same,residual activity,[5],67%
